Screening results as filed in PubChem BioAssay.
HT1080-NT tox: qHTS for induction of synthetic lethality in tumor cells producing 2HG: qHTS for the HT-1080-NT fibrosarcoma cell line; HT-1080-NT fibrosarcoma viability, CellTiter-Glo ATP luminescence, 48 h; Potency, µM (highest dose often 46.1 µM), usual class: cytotoxic; 1.6% of 360,000 active; AID 686970, 2013;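 note: NT is the 2HG producing partner of a matched IDH1 knockdown line; nearly all actives have a fitted effect of over 55% in size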
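Compounds were tested in concentration-response format on HT-1080-NT cells for 48 hours at 37 degrees C. Cell viability came from CellTiter-Glo luminescence; curves were classified by r2, response magnitude and activity.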
TDP1 cell noCPT: qHTS for Inhibitors of human tyrosyl-DNA phosphodiesterase 1 (TDP1): qHTS in cells in absence of CPT; DT40 Tdp1-/- hTDP1 cells, no CPT, ATP luminescence, 48 h; Potency, µM (highest dose often 46.2 µM), hits mostly inhibitors; 15% of 420,000 active; note: nearly all actives have a fitted effect of over 55% in size
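Compound effects on proliferation are scored in DT40 Tdp1-/-;hTDP1 cells in the absence of CPT. ATP levels (CellTiter-Glo luminescence) are recorded after a ≥48 hr, 37 °C incubation.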
TGFb inhibitor: qHTS for Inhibitors of TGF-b. HepG2 CAGA-GFP TGF-b/SMAD3 reporter, GFP fluorescence, 18 h; TGF-beta stimulated, 500 pg/mL final. Potency, µM (titrated, usually from 46.1 µM), most hits filed as inhibitors. 1.2% of 410,000 active; note: nearly all actives have a fitted effect of over 65% in size
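HEPG2 CAGA-GFP, 1000 cells/well; 2 h settle, 37 C; cpd via pin tool; TGF-b 500 pg/mL final; 18 h, 37 C; GFP imaging ex488/em500-530; %Activity normalised to -TGF-b and +DMSO controls; CRC fit, curve class.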
HT1080 IDH1KD tx: qHTS for induction of synthetic lethality in tumor cells producing 2HG: qHTS for the HT-1080-IDH1KD cell line. HT-1080 IDH1 knockdown viability, ATP luminescence, 48 h. Potency, µM (titrated, usually from 46.1 µM), most hits filed as cytotoxic. 2% of 360,000 active
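Cytotoxicity counter-line: IDH1KD HT-1080, 48 h, CellTiter-Glo. Curves classed by r2, magnitude and activity.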
HepG2 tox: qHTS for Inhibitors of TGF-b: Cytotox Counterscreen; HepG2 CAGA-GFP viability, ATP luminescence, 18 h; Potency, µM (doses to about 46.1 µM), hits mostly cytotoxic; 0.76% of 410,000 active
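HepG2 CAGA-GFP cells (1000/well, DMEM with 1% FBS) received compound, then TGF-beta at 500 pg/mL final, and were incubated 18 hours at 37 degrees C. Viability was read by CellTiter-Glo luminescence. Media-only wells were set as complete cell-killing and DMSO as no toxicity.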
TDP1 cell CPT: qHTS for Inhibitors of human tyrosyl-DNA phosphodiesterase 1 (TDP1): qHTS in cells in presence of CPT. chicken DT40 Tdp1-/-;hTDP1 cells + 20 nM CPT, ATP luminescence, 48 h. 12% of 420,000 active. Potency, µM (doses to about 46.2 µM), most hits filed as inhibitors; note: nearly all actives have a fitted effect of over 55% in size
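Chicken DT40 Tdp1-/- cells stably complemented with human TDP1 were seeded at 400 cells/well in medium containing 20 nM camptothecin, exposed to pin-transferred compounds, and grown at 37 °C for at least 48 hr. Viability was read as ATP luminescence.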
Numbers stand for hits. Shown are actives, neighbours in structure and some others; about 17% of the full set was active somewhere. Calls come from the whole dose curve; as a rule, active = well fitted curve in the direction sought with a large enough effect; inconclusive = small, poorly fitted or top-dose-only effect, or another doubt; inactive = no such curve, though single readings can be large; an effect the other way counts as inactive or inconclusive.

Results for CCOC(=O)c1cnc2ccc(C(=O)OC)cc2c1Nc1ccc(OCc2ccccc2Cl)cc1 ?
TDP1 cell noCPT: inconclusive; TGFb inhibitor: inactive; HepG2 tox: inactive; TDP1 cell CPT: inactive

What do the screens show for `Cc1ccc(-c2nc3cc(C)c(Br)c(C)n3c2CC(C)(C)C)cc1`?
HT1080-NT tox: inactive; TDP1 cell noCPT: 16.4µM; TGFb inhibitor: inactive; HT1080 IDH1KD tx: inactive; HepG2 tox: inactive; TDP1 cell CPT: 9.2µM

What do the screens show for `CCn1cc(C(=O)O)c(=O)c2cc(F)c(N3CCN(C(=S)NC(=O)c4cccc(F)c4)CC3)cc21`?
HT1080-NT tox: inactive; TDP1 cell noCPT: inactive; TGFb inhibitor: inactive; HT1080 IDH1KD tx: inactive; HepG2 tox: inactive; TDP1 cell CPT: inconclusive

What do the screens show for `COc1ccccc1C(=O)C1CCCN(Cc2cccc3nccnc23)C1` (configuration not stated)?
HT1080-NT tox: inactive; TDP1 cell noCPT: inactive; TGFb inhibitor: inactive; HT1080 IDH1KD tx: inactive; HepG2 tox: inactive; TDP1 cell CPT: inactive

What do the screens show for `CCc1nn(CC(=O)NCc2ccc(OC)cc2OC)c(=O)c2cc3c(OC)cccc3n12`?
TDP1 cell noCPT: inactive; TGFb inhibitor: inactive; HepG2 tox: inactive; TDP1 cell CPT: inactive

Results for CSc1ncccc1C(=O)Nc1cccc(S(=O)(=O)N2CCCCC2)c1 ?
HT1080-NT tox: inactive; TDP1 cell noCPT: 15µM; TGFb inhibitor: inactive; HT1080 IDH1KD tx: inactive; HepG2 tox: inactive; TDP1 cell CPT: inconclusive

How did OC(CNCc1ccccc1)(c1ccc(F)cc1)c1ccc(F)cc1 do in these assays?
HT1080-NT tox: inactive; TDP1 cell noCPT: 18µM; TGFb inhibitor: inactive; HT1080 IDH1KD tx: inactive; HepG2 tox: inactive; TDP1 cell CPT: inconclusive

How did COc1ccc(S(=O)(=O)N2CCOC2CNC(=O)C(=O)NCCc2ccccc2OC)cc1 (configuration not stated) do in these assays?
HT1080-NT tox: inactive; TDP1 cell noCPT: inactive; TGFb inhibitor: inactive; HT1080 IDH1KD tx: inactive; HepG2 tox: inactive; TDP1 cell CPT: inactive

How did CCCCN1CC(COCc2ccccc2)Oc2ccccc2S1(=O)=O (configuration not stated) do in these assays?
HT1080-NT tox: inactive; TDP1 cell noCPT: 23.1µM; TGFb inhibitor: inconclusive; HT1080 IDH1KD tx: inactive; HepG2 tox: inactive; TDP1 cell CPT: inconclusive

What do the screens show for `O=C(CSc1nc2ccccc2c(=O)n1-c1ccccc1)NCC1CCCO1` (configuration not stated)?
HT1080-NT tox: inactive; TDP1 cell noCPT: inconclusive; TGFb inhibitor: inactive; HT1080 IDH1KD tx: inactive; HepG2 tox: inactive; TDP1 cell CPT: inactive

Results for O=C(CSc1ncc(-c2ccccc2)[nH]1)Nc1ccc(Cl)cc1 ?
TDP1 cell noCPT: inconclusive; TGFb inhibitor: inconclusive; HepG2 tox: inactive; TDP1 cell CPT: 20.6µM

How did Cc1ccc(C(=O)N/C(=C\c2cn(C)c3ccccc23)C(=O)NCCCN2CCOCC2)cc1 do in these assays?
HT1080-NT tox: inactive; TDP1 cell noCPT: inactive; TGFb inhibitor: inactive; HT1080 IDH1KD tx: inactive; HepG2 tox: inactive; TDP1 cell CPT: inactive

How did Cc1ccc(CCNC(=O)C(NS(=O)(=O)c2ccc3c(c2)oc(=O)n3C)C(C)C)cc1 (configuration not stated) do in these assays?
TDP1 cell noCPT: inactive; TGFb inhibitor: inactive; HepG2 tox: inactive; TDP1 cell CPT: inactive

How did Nc1ncnc2c1ncn2[C@H]1C[C@H](O)[C@@H](CO)O1 do in these assays?
HT1080-NT tox: inactive; TDP1 cell noCPT: inconclusive; TGFb inhibitor: inactive; HT1080 IDH1KD tx: inactive; HepG2 tox: inactive; TDP1 cell CPT: 6.51µM

Results for Cc1cccc(NC(=O)CSc2nc3c(oc4ccccc43)c(=O)n2Cc2ccco2)c1 ?
TDP1 cell noCPT: 16.4µM; TGFb inhibitor: inactive; HepG2 tox: inactive; TDP1 cell CPT: 23.1µM
